Assay results published in PubChem BioAssay (Tox21).
Records with an inconclusive call do not appear. Values without a mark were called inactive. Calls come from the whole dose curve; as a rule, active = well fitted cell-killing curve with a large enough effect in the repeat runs; inconclusive = weak or mixed curves, or effect the other way; inactive = flat fitted curve, though single readings scatter.

Assay: qHTS assay to identify small molecule antagonists of the estrogen related receptor signaling pathway with the pleiotropic PPARgamma coactivator (PGC) cell viability counter screen (AID 1224822;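 note: viability read after 17.5 h compound exposure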)
Conditions: ERR/PGC reporter cell line viability counter screen; series mostly up to 46.1 µM; viability change, negative = cytotoxic: at the top concentration
Text: National Center for Advancing Translational Sciences [NCATS]
NIH Chemical Genomics Center [NCGC]
U.S. Environmental Protection Agency [EPA]
National Institutes of Environmental Health Sciences [NIEHS]
National Toxicology Program [NTP]
U.S. Food and Drug Administration [FDA]
Estrogen related receptors (ERRs), the first orphan nuclear receptors discovered, play an important role in the control of cellular energy metabolism. ERRs are required for high-energy production in response to the environmental challenges. The pleiotropic PPARgamma coactivator (PGC) is a major partner of ERR and a key regulator in energy homeostasis. Together they have been implicated in the etiology of metabolic disorders such as Type 2 diabetes and metabolic syndrome. ERR-alpha was also identified as an adverse marker for breast cancer progression; ERR-alpha-positive tumors have a poor prognosis. To screen and to identify environmental compounds that perturb the ERR and PGC/ERR signaling pathways could provide valuable information for potential therapeutic or preventive measures in the treatment of metabolic disease. To differentiate true PGC/ERR antagonists or agonist from cytotoxic substances, the assay is multiplexed with cell viability assay.
Tox21 Assay Protocol Summary:
The PGC/ERR cells were dispensed at 2,000 cells/5 ul/well in 1536-well white plates using a Multidrop dispenser. After the assay plates were incubated at a 37 C/5% CO2 incubator for 6 hours, 23 nL of compounds dissolved in DMSO, positive and negative controls or DMSO only was transferred to the assay plate by a pin tool. The plates were incubated at 37 C for 17.5 hours. 1 ul/well of CellTiter-Fluor reagent was added into the assay plates using a Flying Reagent Dispenser. After 30 min incubation at 37 C/5% CO2, the fluorescence intensity in the plates was measured using a ViewLux plate reader.
% is set by controls: 0 for no effect and ±100 for the full control effect.

| Compound | viability change, negative = cytotoxic |
| --- | --- |
| NC(CO)C(=O)NNCc1ccc(O)c(O)c1O (stereo not drawn) | 3.99% |
| CCN(CC)CC(=O)Nc1c(C)cccc1C | 0.669% |
| CCN1CCc2nc(N)oc2CC1 | 3% |
| FC(F)(F)c1ccccc1-n1ccnc1 | 3.13% |
| COC(=O)[C@@H]1[C@H]2C[C@H]3c4[nH]c5ccccc5c4CCN3C[C@@H]2CC[C@@H]1O | 9.1% |
| O=C(NCCN1CCOCC1)c1ccc(Cl)cc1 | 5.99% |
| Nc1nnc(-c2cccc(Cl)c2Cl)c(N)n1 | 12.3% |
| CN1CCN(CC(=O)N2c3ccccc3C(=O)Nc3cccnc32)CC1 | 9.34% |
| CCCN1C[C@H](CSC)C[C@@H]2c3cccc4[nH]cc(c34)C[C@H]21 | 0.12% |
| CCOC(=O)c1ncn2c1CN(C)C(=O)c1cc(F)ccc1-2 | 7.15% |
| C[C@@H](O)[C@H]1C(=O)N2C(C(=O)O)=C(SCCN=CN)C[C@H]12 | 0.997% |
| N[C@@H](COP(=O)(O)O)C(=O)O | 9.83% |
| NCCS | 6.21% |
| CN(CCOc1ccc(NS(C)(=O)=O)cc1)CCc1ccc(NS(C)(=O)=O)cc1 | 11.4% |
| O=C(CCNNC(=O)c1ccncc1)NCc1ccccc1 | 2.31% |
| CNS(=O)(=O)CCc1ccc2[nH]cc(C3CCN(C)CC3)c2c1 | 4.97% |
| CC(=O)CCCCn1c(=O)c2c(ncn2C)n(C)c1=O | -4.18% |
| COc1ccc(C2CNC(=O)C2)cc1OC1CCCC1 (stereo not drawn) | 8.65% |
| Cc1cccc(C)c1OCC(C)N (stereo not drawn) | 17.3% |
| CCCCNc1ccc(C(=O)OCCN(C)C)cc1 | -2.23% |
| CC(C)NCC(O)COc1cccc2[nH]ccc12 (stereo not drawn) | -2.73% |
| CC(C)NCC(O)COc1ccc(COCCOC(C)C)cc1 (stereo not drawn) | 12.1% |
| Cc1cc(C(C)(C)C)c(O)c(C)c1CC1=NCCN1 | 4.79% |
